In PubChem BioAssay (Tox21):
Several values for one entry are separate records, joined by “and”; a condition that tells them apart may be missing. Identical values can stand only once. Inconclusive results are not listed. Where a call stands in place of a potency, no number is given. Values without a mark were called inactive. Activity calls are given as the source filed them. Unless noted, calls follow the shape of the dose curve; as a rule, active = well fitted curve in the direction sought with a large enough effect in the repeat runs; inconclusive = weak or mixed curves; inactive = no such curve, though single readings can be large; an effect the other way counts as inactive or inconclusive.

What was measured:
[1] = qHTS assay to identify small molecule antagonists of the retinoic acid receptor (RAR) signaling pathway (AID 1159552; also: nearly all actives have a fitted effect of over 50% in size; also: potency is read from the fitted curve at half-maximal effect); conditions: C3RL4 RARE luciferase reporter, retinol-stimulated, 6 h; series mostly up to 92.4 µM
In short: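 Cells of the C3RL4 line were seeded, incubated overnight, then dosed with compounds in DMSO followed immediately by retinol (1 uM final). Six hours later luciferase detection reagent went in; signal was measured after 30 min at RT.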

[2] = qHTS assay to identify small molecule antagonists of the estrogen related receptor (ERR) signaling pathway from Tox21 library - cell viability counter screen (AID 1224834); conditions: ERR reporter cells viability, CellTiter-Fluor, 17.5 h; series mostly up to 92.4 µM; also: nearly all actives have a fitted effect of over 30% in size; also: potency is read from the fitted curve at half-maximal effect
In short: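 Counter screen run in ERR cells (2,000 cells/well): cells pre-incubated 6 h, then treated with compounds for 17.5 h at 37 C. Fluorescence was read 30 min after CellTiter-Fluor addition.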

[3] = biological target: Luciferin 4-monooxygenase (Photinus pyralis) (UniProt P08659); assay: qHTS assay to identify small molecule inhibitors of firefly luciferase (AID 1224835); also: nearly all actives have a fitted effect of over 25% in size; also: potency is read from the fitted curve at half-maximal effect; conditions: purified P. pyralis luciferase, luminescence inhibition; series mostly up to 115 µM
Sequence of Luciferin 4-monooxygenase (Photinus pyralis) (P08659 whole entry, looked up): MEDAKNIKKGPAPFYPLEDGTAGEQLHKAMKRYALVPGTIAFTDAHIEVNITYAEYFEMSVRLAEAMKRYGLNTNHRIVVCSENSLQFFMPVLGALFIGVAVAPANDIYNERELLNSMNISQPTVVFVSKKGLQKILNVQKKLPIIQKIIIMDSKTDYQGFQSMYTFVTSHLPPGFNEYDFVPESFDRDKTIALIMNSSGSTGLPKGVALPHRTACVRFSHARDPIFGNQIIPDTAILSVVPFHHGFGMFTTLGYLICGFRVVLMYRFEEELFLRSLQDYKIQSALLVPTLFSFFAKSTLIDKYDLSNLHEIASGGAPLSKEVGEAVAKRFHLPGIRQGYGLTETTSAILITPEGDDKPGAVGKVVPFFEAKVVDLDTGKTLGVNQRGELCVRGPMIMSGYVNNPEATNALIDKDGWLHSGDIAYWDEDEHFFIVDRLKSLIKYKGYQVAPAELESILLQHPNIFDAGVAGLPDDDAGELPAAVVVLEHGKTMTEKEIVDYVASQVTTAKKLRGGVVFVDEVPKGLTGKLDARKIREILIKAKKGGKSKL
In short: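 Inhibition of purified Photinus luciferase is measured by luminescence. Substrate levels (D-luciferin, ATP) sit at their KM values. Each compound is tested in a concentration series.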

[4] = qHTS assay to identify small molecule agonists of the retinoic acid receptor (RAR) signaling pathway (AID 1159553); conditions: C3RL4 RARE luciferase reporter, agonist, 6 h; series mostly up to 73.3 µM
In short: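 In this cell-based screen, 1,000 C3RL4 cells per well were cultured overnight, dosed with test chemicals in DMSO for 6 hr, and assessed for RARE luciferase luminescence.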

[5] = qHTS assay to identify small molecule antagonists of the estrogen related receptor (ERR) signaling pathway - cell viability counter screen (AID 1224818); conditions: ERR reporter cell line viability counter screen; series mostly up to 46.1 µM
In short: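 Viability of ERR cells, CellTiter-Fluor fluorescence; 17.5 h compound exposure at 37 C, DMSO vehicle; 30 min reagent incubation at 37 C/5% CO2.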

[6] = qHTS assay to identify small molecule antagonists of the estrogen related receptor signaling pathway with the pleiotropic PPARgamma coactivator (PGC) cell viability counter screen (AID 1224822); conditions: ERR/PGC reporter cell line viability counter screen; series mostly up to 46.1 µM
In short: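 17.5 h compound treatment of PGC/ERR cells at 37 C; readout CellTiter-Fluor fluorescence; run alongside the PGC/ERR antagonist screen to flag cytotoxic compounds.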

[7] = qHTS assay to identify small molecule antagonists of the estrogen related receptor (ERR) signaling pathway (AID 1224819;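 also: luminescence from an ERR-driven luciferase reporter measured with One-Glo reagent; nearly all actives have a fitted effect of over 50% in size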); conditions: ERR reporter cell line, luciferase inhibition; series mostly up to 92.2 µM
In short: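 Seed ERR cells 2,000/well; rest 6 h at 37 C/5% CO2; pin compounds in DMSO; incubate 18 h at 37 C; add One-Glo; wait 30 min at room temperature; measure luminescence.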

[8] = qHTS assay to identify small molecule agonists of the estrogen related receptor (ERR) signaling pathway (AID 1224820); conditions: ERR reporter cell line, luciferase agonist mode; series mostly up to 46.1 µM
In short: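 Luminescence readout (One-Glo, 30 min RT) from NTP-supplied ERR cell line exposed to compounds for 18 h at 37 C. Cells seeded 2,000 per well and pre-incubated 6 h before pin-tool compound transfer.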

[9] = tested on: estrogen-related receptor alpha (ERRalpha) with PGC-1alpha coactivator, human; assay: qHTS assay to identify small molecule antagonists of the estrogen related receptor signaling pathway with the pleiotropic PPARgamma coactivator (PGC) (AID 1224821; calls by dose curve;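 also: lower luminescence signal means antagonism of PGC/ERR signalling; nearly all actives have a fitted effect of over 50% in size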); conditions: ERR/PGC reporter cell line, luciferase, antagonist mode; series mostly up to 46.1 µM
In short: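 PGC/ERR reporter cells; 6 h pre-incubation 37 C/5% CO2; pin-tool compound in DMSO, 18 h 37 C; One-Glo added, 30 min RT; luminescence read. qHTS antagonist mode.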

[10] = qHTS assay to identify small molecule agonists of the estrogen related receptor signaling pathway with the pleiotropic PPARgamma coactivator (PGC) (AID 1224823); conditions: ERR/PGC reporter cell line, luciferase agonist mode; series mostly up to 46.1 µM
In short: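 Luminescence readout (One-Glo, 30 min RT) from PGC/ERR cell line treated 18 h at 37 C with pin-tool-delivered DMSO compound solutions; cells plated 6 h before dosing. Quantitative HTS format.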

O=C1NC2CCCCN2C12CCN(CCCN1c3ccccc3CCc3ccc(Cl)cc31)CC2 (stereo unspecified)
Potency [1]: 29.8 µM (active) | Potency [2]: 29.8 µM (active) | Potency [3]: inactive

COc1ccccc1C=O
Potency [1]: inactive | Potency [2]: inactive | Potency [3]: inactive

C=C/C=C/C=C/CCCCC
activity, negative = inhibition [1]: 7.32% [at 19 µM] | viability change, negative = cytotoxic [2]: -1.2% [at 19 µM] | activity change, negative = inhibition [3]: 0.374% [at 23.6 µM]

CCN(CC)c1cccc(C)c1
Potency [1]: inactive | Potency [2]: inactive | Potency [3]: inactive

Cc1cccc(C)n1
Potency [1]: inactive | Potency [2]: inactive | Potency [3]: inactive

O=C[C@H](O)[C@H](O)[C@H](O)CO
Potency [1]: inactive | Potency [2]: inactive | Potency [3]: inactive

COCC(=O)O[C@]1(CCN(C)CCCc2nc3ccccc3[nH]2)CCc2cc(F)ccc2[C@@H]1C(C)C
Potency [1]: 26.6 µM (active) | Potency [2]: 26.6 µM (active) | Potency [3]: inactive

CCC(C)C(=O)OC (stereo unspecified)
Potency [1]: inactive | Potency [2]: inactive | Potency [3]: inactive

CC(C)(C)c1cc(CCC(=O)NCCCCCCNC(=O)CCc2cc(C(C)(C)C)c(O)c(C(C)(C)C)c2)cc(C(C)(C)C)c1O
Potency [1]: inactive | Potency [2]: inactive | Potency [3]: inactive

CC(C)=CC1CC(C)CCO1 (stereo unspecified)
Potency [1]: inactive | Potency [2]: inactive | Potency [3]: inactive

CCN=c1cc2oc3cc(NCC)c(C)cc3c(-c3ccccc3C(=O)OCC)c-2cc1C
Potency [1]: 24.2 µM (active) and 24.3 µM (active) | Potency [2]: 272 nM (active) and 243 nM (active) | Potency [3]: inactive

OCCC(O)CO (stereo unspecified)
Potency [1]: inactive | Potency [2]: inactive | Potency [3]: inactive

O[C@@H](c1cc(C(F)(F)F)nc2c(C(F)(F)F)cccc12)[C@H]1CCCCN1
Potency [1]: 23.7 µM (active) | Potency [2]: 29.8 µM (active) | Potency [3]: inactive

OCCCS
Potency [1]: inactive | Potency [2]: inactive | Potency [3]: inactive

O=C(O)c1cccc(Cl)n1
Potency [1]: inactive | Potency [2]: inactive | Potency [3]: inactive

O=C(O)Cc1ccc(OCCNC[C@H](O)c2ccccc2)cc1
Potency [1]: inactive | Potency [2]: inactive | Potency [3]: inactive

OCCCc1cccnc1
Potency [1]: inactive | Potency [2]: inactive | Potency [3]: inactive

O=C1OC(OC(=O)c2cccnc2Nc2cccc(C(F)(F)F)c2)c2ccccc21 (stereo unspecified)
Potency [1]: inactive | Potency [2]: inactive | Potency [3]: inactive

CCOC(/C=C(\C)CCC=C(C)C)OCC
Potency [1]: inactive | Potency [2]: inactive | Potency [3]: inactive

Oc1cc2ccccc2cc1O
Potency [1]: inactive | Potency [2]: inactive | Potency [3]: inactive

CCCOc1sc(C(=O)N2CCC(c3cc(CN)ccc3F)CC2)c(C)c1Br
Potency [1]: 39.7 µM (active) | Potency [2]: 49.9 µM (active) | Potency [3]: inactive

CCN=C1C=CC(=C(c2ccc(N(CC)CC)cc2)c2ccc(N(CC)CC)cc2)c2ccccc21
Potency [1]: 4.83 µM (active) | Potency [2]: 8.58 µM (active) | Potency [3]: 28.1 µM (active)

CCCCCCCCC(C)=O
Potency [1]: inactive | Potency [2]: inactive | Potency [3]: inactive

CC(C)(C)c1n[nH]c(=O)n(N)c1=O
Potency [1]: inactive | Potency [2]: inactive | Potency [3]: inactive

[O]=[Zr]
Potency [4]: inactive | Potency [2]: inactive | Potency [3]: 39.8 µM (active)

CN(Cc1cc(Br)cc(Br)c1N)C1CCCCC1
Potency [4]: inactive | Potency [2]: inactive | Potency [3]: inactive

c1cc(OCC2CO2)cc(OCC2CO2)c1 (stereo unspecified)
Potency [2]: 60.6 µM (active) | Potency [3]: inactive

CN(C)CCCN1c2ccccc2CCc2ccccc21
Potency [5]: inactive | Potency [6]: inactive

C=CC(C)C#N (stereo unspecified)
Potency [1]: inactive | Potency [3]: inactive

CCCCOC(=O)C(C)CC (stereo unspecified)
Potency [1]: inactive | Potency [3]: inactive

C=C[C@](C)(O)CC[C@@H]1[C@@]2(C)CCCC(C)(C)[C@@H]2CC[C@@]1(C)O
Potency [2]: 61.1 µM (active) | Potency [3]: inactive

CC(C)(c1cc(Br)c(OCCO)c(Br)c1)c1cc(Br)c(OCCO)c(Br)c1
Potency [4]: inactive | Potency [2]: 42.3 µM (active) | Potency [3]: inactive

CCCCOc1ccc(C(=O)CCN2CCCCC2)cc1
Potency [2]: inactive

NC(=O)c1nc(-c2cccc(-c3cc(F)ccc3OCC(F)(F)C(F)(F)F)c2)n[nH]1
Potency [4]: inactive | Potency [3]: inactive

Oc1c(Br)cc(Br)c2cccnc12
Potency [4]: inactive | Potency [3]: inactive

Cc1c(-c2ccc(O)cc2)n(Cc2ccc(OCCN3CCCCCC3)cc2)c2ccc(O)cc12
Potency [2]: 29.8 µM (active)

CC(C)(C)c1cc(/C=C2\SC(=N)NC2=O)cc(C(C)(C)C)c1O
Potency [4]: inactive | Potency [2]: 61.1 µM (active) | Potency [3]: inactive

CCCCCCC(C)Nc1ccc(Nc2ccccc2)cc1 (stereo unspecified)
Potency [4]: inactive | Potency [3]: inactive

S=P(N1CC1)(N1CC1)N1CC1
Potency [4]: inactive | Potency [5]: inactive | Potency [7]: inactive | outcome [8]: inactive | outcome [9]: inactive | Potency [6]: inactive | outcome [10]: inactive | Potency [2]: inactive | Potency [3]: inactive
